Reference: the supplement of paper PMC10849652
The full data set covers some 8,800 targets. This sample favours those with a hit. About 0.5% of all pairs of compound and target were hits. A number with no mark means an inactive call.

Experiments:
Experiment in all cases: log2 fold change, soluble protein after heating vs DMSO (PISA); higher = thermal stabilisation; K562 lysate, 10 uM; active = over 0.2 and 3.5 SD of the protein, either way, in both replicates (recomputed)
erlotinib = compound: C#Cc1cccc(Nc2ncnc3cc(OCCOC)c(OCCOC)cc23)c1 [erlotinib]
Summary of the method: (§1)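 Values give the log-two fold change in thermal stability against solvent controls, from duplicates. Crude K562 extract at 1 mg/mL protein, made by dounce homogenisation in PBS pH 7.4 with 1 mM MgCl2, was treated with 10 μM compound for 30 min. After 3 min heating across 48°C-58°C, aliquots were pooled, adjusted to 0.5% NP-40 at 4°C and centrifuged at 21,000xg for 90 min. The supernatant was measured by TMTpro 16plex LC-MS/MS with channel sums equalised.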

[1] = compound: C/C(=N\NC(=O)C1=CC(=CC=C1)S(=O)(=O)N2CCOCC2)/C3=C(C=CC(=C3)Cl)O
Summary of the method: as §1

[2] = compound: C1=CC(=CC=C1C2=NC3=C(N2)C=C(C=C3)C(=O)N)OC4=CC=C(C=C4)Cl
Summary of the method: as §1

[3] = compound: C1=CC2=C(C=CC(=C2)/C=C\3/C(=O)NC(=NCC4=CC=CS4)S3)N=C1
Summary of the method: as §1

[4] = compound: C1=CC2=NC=CN=C2C=C1/C=C/3\C(=O)NC(=O)S3
Summary of the method: as §1

[5] = compound: C1=CC=C(C=C1)C2=NC(=C(N2)C3=CC=NC=C3)C4=CC(=C(C=C4)Cl)O
Summary of the method: as §1

[6] = compound: C1=CC=C2C(=C1)C3=NNC4=CC=CC(=C43)C2=O
Summary of the method: as §1

[7] = compound: C1CCN(C1)C(=O)NC2=CC=CC(=C2)NC3=NC=C(C(=N3)NCCC4=CN=CN4)Br
Summary of the method: as §1

[8] = compound: C1CN(CCC1(CC2=CC=C(C=C2)Cl)N)C3=NC=NC4=C3C=CN4
Summary of the method: as §1

IRAK-1-4 Inhibitor I = compound: C1COCCN1CCN2C3=CC=CC=C3N=C2NC(=O)C4=CC(=CC=C4)[N+](=O)[O-] [IRAK-1-4 Inhibitor I]
Summary of the method: as §1

ibrutinib = compound: C=CC(=O)N1CCC[C@@H](n2nc(-c3ccc(Oc4ccccc4)cc3)c3c(N)ncnc32)C1 [ibrutinib]
Summary of the method: as §1

[9] = compound: CC(=O)c1cnc2ccc(-c3cc(Cl)c(O)c(Cl)c3)nc2c1N[C@H]1CC[C@H](CN(C)C)CC1
Summary of the method: as §1

ralimetinib = compound: CC(C)(C)Cn1c(N)nc2ccc(-c3[nH]c(C(C)(C)C)nc3-c3ccc(F)cc3)nc21 [ralimetinib]
Summary of the method: as §1

[10] = compound: CC(C)(O)CC(=O)NCCn1ccc2ncnc(Nc3ccc(Oc4cccc(C(F)(F)F)c4)c(Cl)c3)c21
Summary of the method: as §1

[11] = compound: CC(C)C1=C2N=C(C=C(N2N=C1)NCC3=CC=CC=C3)NCCCCCCN
Summary of the method: as §1

[12] = compound: CC1=C(C(CC(=O)N1)C2=CC=C(C=C2)C(F)(F)F)C(=O)NC3=C(C=C4C(=C3)C=NN4)F
Summary of the method: as §1

[13] = compound: CC1=C(C2=C(C=C1)C(=O)C3=CC=CC=C3N2CCCN)C
Summary of the method: as §1

[14] = compound: CC1=C(C=C(C=C1)NC(=O)C2=CC(=CC=C2)C(C)(C)C#N)NC3=CC4=C(C=C3)N=CN(C4=O)C
Summary of the method: as §1

[15] = compound: CC1=C(C=C(C=C1)NC(=O)C2=CC(=CC=C2)N(C)C)NC(=O)C3=CC=C(C=C3)O
Summary of the method: as §1

[16] = compound: CC1=CC=C(C=C1)SC2=C3C=C(SC3=CN=C2)C(=O)N
Summary of the method: as §1

UniProt P04004, sequence (P04004 whole entry, looked up): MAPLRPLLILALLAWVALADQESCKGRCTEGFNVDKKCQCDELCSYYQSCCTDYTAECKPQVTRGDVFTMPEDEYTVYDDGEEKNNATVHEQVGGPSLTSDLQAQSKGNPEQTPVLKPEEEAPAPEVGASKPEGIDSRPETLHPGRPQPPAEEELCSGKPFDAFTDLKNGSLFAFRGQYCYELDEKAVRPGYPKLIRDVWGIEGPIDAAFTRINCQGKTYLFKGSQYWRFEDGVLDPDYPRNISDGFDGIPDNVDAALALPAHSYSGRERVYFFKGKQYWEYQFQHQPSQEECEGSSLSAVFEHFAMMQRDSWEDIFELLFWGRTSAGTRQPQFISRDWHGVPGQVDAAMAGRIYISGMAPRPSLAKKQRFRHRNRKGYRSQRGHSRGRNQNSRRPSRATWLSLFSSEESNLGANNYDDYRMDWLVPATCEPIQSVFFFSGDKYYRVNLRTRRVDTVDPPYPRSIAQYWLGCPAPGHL
UniProt Q96JC1, sequence (Q96JC1 whole entry, looked up): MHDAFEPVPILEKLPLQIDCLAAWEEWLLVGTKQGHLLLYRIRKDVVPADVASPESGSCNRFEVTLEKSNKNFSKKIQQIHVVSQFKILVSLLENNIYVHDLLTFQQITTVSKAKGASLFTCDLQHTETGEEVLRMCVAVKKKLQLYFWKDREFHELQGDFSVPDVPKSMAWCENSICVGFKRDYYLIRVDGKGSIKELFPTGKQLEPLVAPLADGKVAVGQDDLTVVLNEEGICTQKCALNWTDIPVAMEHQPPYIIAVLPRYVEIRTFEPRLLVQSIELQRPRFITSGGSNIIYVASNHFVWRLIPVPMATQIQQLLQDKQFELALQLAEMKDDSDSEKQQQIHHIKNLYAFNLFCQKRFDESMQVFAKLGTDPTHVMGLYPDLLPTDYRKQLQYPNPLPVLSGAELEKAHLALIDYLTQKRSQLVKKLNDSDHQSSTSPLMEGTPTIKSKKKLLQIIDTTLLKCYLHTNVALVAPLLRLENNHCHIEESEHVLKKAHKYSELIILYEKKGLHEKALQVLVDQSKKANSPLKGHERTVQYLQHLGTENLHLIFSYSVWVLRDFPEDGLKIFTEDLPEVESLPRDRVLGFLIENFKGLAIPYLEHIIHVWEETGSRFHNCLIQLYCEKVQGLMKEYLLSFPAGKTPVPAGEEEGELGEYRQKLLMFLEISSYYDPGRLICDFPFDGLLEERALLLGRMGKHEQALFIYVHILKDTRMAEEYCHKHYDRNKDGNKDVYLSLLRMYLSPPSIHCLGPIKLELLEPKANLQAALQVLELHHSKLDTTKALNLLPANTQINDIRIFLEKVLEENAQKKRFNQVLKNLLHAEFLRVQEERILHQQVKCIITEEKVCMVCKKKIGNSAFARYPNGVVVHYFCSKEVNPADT
UniProt Q9Y4P8, sequence (Q9Y4P8 whole entry, looked up): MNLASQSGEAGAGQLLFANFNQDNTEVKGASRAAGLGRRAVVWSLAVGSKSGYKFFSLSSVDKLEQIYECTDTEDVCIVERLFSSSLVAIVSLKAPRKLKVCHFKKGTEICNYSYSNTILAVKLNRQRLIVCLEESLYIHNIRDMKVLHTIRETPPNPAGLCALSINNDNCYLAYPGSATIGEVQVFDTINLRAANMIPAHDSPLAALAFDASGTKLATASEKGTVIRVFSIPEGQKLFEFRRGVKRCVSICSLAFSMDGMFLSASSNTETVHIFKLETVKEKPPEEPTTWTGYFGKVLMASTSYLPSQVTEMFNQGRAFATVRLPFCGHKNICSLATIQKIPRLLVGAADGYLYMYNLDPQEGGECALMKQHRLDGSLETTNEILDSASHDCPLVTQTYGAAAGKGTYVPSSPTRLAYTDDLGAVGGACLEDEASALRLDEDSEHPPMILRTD
UniProt Q5SVZ6, sequence (Q5SVZ6 whole entry, looked up): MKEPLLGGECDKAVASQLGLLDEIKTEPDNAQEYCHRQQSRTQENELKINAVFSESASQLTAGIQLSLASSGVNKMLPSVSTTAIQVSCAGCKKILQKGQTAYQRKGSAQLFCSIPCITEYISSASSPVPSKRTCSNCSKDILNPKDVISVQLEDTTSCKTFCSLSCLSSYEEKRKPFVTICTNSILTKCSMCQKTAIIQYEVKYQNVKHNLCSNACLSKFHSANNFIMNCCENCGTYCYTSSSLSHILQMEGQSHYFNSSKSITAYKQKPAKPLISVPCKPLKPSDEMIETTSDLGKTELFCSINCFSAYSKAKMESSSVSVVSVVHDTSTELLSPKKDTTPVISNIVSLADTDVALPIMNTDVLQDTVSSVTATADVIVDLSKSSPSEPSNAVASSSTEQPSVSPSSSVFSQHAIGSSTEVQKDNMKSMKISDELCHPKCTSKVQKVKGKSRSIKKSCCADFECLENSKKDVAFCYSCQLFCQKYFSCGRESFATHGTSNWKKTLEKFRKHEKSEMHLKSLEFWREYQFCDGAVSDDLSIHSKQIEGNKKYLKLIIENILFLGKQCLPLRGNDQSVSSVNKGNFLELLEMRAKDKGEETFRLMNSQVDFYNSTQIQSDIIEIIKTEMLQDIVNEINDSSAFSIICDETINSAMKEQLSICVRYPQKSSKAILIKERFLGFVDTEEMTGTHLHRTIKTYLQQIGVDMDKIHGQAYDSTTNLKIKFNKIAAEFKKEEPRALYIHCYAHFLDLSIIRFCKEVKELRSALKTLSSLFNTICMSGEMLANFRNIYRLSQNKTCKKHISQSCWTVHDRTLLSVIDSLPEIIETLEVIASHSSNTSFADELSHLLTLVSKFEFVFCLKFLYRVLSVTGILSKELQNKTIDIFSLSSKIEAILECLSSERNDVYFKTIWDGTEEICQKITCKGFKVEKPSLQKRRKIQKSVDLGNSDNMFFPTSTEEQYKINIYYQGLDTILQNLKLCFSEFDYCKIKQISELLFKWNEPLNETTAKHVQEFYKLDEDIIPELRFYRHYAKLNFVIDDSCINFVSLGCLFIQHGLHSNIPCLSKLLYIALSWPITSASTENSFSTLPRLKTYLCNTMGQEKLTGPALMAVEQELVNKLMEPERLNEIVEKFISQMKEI
UniProt Q5VZL5, sequence (Q5VZL5 whole entry, looked up): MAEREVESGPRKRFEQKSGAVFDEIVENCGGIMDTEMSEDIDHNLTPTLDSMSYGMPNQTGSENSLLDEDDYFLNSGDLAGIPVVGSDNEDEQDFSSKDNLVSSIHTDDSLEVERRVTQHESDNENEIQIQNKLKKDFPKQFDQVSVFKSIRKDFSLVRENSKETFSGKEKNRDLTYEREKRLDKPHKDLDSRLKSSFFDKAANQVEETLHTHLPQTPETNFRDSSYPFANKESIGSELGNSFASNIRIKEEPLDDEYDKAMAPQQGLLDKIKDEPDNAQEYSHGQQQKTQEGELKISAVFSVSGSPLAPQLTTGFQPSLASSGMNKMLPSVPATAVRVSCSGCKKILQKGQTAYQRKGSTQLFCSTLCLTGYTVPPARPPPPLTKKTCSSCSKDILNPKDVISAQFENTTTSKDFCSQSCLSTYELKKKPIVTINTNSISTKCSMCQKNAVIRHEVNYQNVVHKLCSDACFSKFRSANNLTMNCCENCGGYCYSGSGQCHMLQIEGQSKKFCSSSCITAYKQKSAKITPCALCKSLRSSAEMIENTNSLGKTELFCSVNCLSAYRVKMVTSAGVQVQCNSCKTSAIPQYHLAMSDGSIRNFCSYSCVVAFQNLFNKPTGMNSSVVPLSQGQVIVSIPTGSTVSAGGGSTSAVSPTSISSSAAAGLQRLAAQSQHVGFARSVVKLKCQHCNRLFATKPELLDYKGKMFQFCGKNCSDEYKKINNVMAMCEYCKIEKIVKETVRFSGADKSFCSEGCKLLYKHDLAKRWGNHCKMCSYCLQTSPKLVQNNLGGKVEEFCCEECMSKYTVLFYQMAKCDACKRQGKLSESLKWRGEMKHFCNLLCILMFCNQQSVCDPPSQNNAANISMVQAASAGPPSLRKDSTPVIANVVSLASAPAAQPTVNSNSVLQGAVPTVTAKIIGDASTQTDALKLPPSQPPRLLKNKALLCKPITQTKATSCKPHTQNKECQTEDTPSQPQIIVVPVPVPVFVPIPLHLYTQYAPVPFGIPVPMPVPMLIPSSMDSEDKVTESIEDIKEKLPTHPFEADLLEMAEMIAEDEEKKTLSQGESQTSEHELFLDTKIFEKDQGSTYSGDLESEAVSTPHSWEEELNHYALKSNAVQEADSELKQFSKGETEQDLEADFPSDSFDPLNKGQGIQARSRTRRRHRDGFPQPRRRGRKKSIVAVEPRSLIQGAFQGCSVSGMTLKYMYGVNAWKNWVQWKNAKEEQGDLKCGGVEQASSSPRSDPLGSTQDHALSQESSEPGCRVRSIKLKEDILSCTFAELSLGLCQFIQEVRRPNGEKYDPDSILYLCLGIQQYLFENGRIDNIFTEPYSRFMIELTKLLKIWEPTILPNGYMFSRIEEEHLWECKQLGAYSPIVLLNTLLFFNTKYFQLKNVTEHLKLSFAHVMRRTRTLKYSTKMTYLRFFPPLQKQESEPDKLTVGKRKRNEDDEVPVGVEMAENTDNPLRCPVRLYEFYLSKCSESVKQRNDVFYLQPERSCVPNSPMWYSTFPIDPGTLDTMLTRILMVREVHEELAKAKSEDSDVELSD
UniProt P27348, sequence (P27348 whole entry, looked up): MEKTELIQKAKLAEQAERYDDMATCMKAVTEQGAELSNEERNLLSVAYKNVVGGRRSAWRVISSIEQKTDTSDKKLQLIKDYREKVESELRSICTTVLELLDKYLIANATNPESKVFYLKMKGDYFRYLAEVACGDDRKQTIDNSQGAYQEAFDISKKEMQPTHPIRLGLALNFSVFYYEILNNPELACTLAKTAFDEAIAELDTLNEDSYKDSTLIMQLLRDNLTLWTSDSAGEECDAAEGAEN
UniProt O00258, sequence (O00258 whole entry, looked up): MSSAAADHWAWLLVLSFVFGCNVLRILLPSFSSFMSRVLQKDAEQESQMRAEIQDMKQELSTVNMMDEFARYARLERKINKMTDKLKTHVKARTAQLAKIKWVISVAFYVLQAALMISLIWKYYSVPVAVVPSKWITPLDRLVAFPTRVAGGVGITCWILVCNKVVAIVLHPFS

| Target | log2 fold change (erlotinib) | log2 fold change [1] | log2 fold change [2] | log2 fold change [3] | log2 fold change [4] | log2 fold change [5] | log2 fold change [6] | log2 fold change [7] | log2 fold change [8] | log2 fold change (IRAK-1-4 Inhibitor I) | log2 fold change (ibrutinib) | log2 fold change [9] | log2 fold change (ralimetinib) | log2 fold change [10] | log2 fold change [11] | log2 fold change [12] | log2 fold change [13] | log2 fold change [14] | log2 fold change [15] | log2 fold change [16] |
| --- | --- | --- | --- | --- | --- | --- | --- | --- | --- | --- | --- | --- | --- | --- | --- | --- | --- | --- | --- | --- |
| YWHAQ (UniProt P27348) | 0.026 | 0.046 | 0.016 | 0.012 | 0.017 | 0.014 | 0.021 | -0.006 | 0.022 | 0.013 | -0.011 | -0.001 | -0.007 | 0.028 | 0 | -0.054 | 0.007 | -0.001 | 0.01 | 0.01 |
| ZFYVE19 (UniProt Q96K21) | -0.017 | -0.056 | 0.016 | -0.024 | -0.026 | 0.055 | 0.007 | -0.031 | 0.012 | -0.027 | -0.051 | -0.031 | -0.004 | 0.009 | -0.015 | -0.028 | -0.067 | -0.037 | -0.013 | -0.042 |
| VTN (UniProt P04004) | -0.065 | -0.006 | 0.003 | -0.033 | 0.107 | -0.096 | -0.129 | -0.065 | -0.042 | 0.043 | -0.019 | -0.007 | 0.01 | -0.044 | 0.028 | 0.088 | 0.017 | -0.011 | 0.155 | -0.04 |
| ZMYM4 (UniProt Q5VZL5) | -0.023 | -0.068 | 0.027 | 0.073 | -0.099 | 0.042 | -0.088 | -0.09 | 0.015 | 0.005 | -0.079 | -0.004 | 0.055 | -0.025 | 0.051 | 0.026 | -0.089 | -0.011 | -0.012 | -0.001 |
| WRB (UniProt O00258) | -0.043 | 0.208 | 0.027 | 0.002 | -0.009 | -0.002 | 0.049 | 0.051 | -0.064 | 0.101 | 0.045 | -0.043 | -0.095 | -0.255 | -0.024 | -0.025 | -0.141 | 0.063 | -0.004 | -0.024 |
| ZMYM1 (UniProt Q5SVZ6) | -0.041 | -0.027 | -0.002 | 0.021 | 0.007 | -0.036 | 0.041 | 0.043 | 0.025 | -0.008 | -0.04 | 0.012 | 0.02 | 0.016 | -0.022 | -0.049 | -0.008 | 0.001 | -0.007 | -0.011 |
| VARS (UniProt P26640) | 0.031 | 0.035 | -0.031 | 0.007 | 0.03 | 0.019 | -0.035 | 0.021 | -0.002 | 0.011 | 0.015 | -0.003 | 0.042 | 0.018 | 0.032 | 0.006 | -0.047 | 0.001 | 0.041 | 0.035 |
| VAV1 (UniProt P15498) | 0.02 | 0.081 | -0.022 | 0.001 | -0.043 | 0.037 | -0.082 | -0.004 | -0.002 | -0.009 | -0.057 | 0.054 | 0.083 | -0.042 | 0.009 | -0.004 | -0.034 | -0.078 | 0.046 | 0.082 |
| ZC3H13 (UniProt Q5T200) | 0.081 | 0.003 | 0.034 | -0.027 | -0.071 | 0.075 | -0.045 | -0.016 | -0.043 | 0.007 | 0.046 | 0.009 | -0.003 | -0.072 | 0.058 | -0.101 | 0.046 | 0.08 | -0.01 | -0.022 |
| XAB2 (UniProt Q9HCS7) | 0.049 | -0.088 | -0.012 | 0.076 | 0.093 | 0.012 | -0.041 | 0.071 | -0.014 | 0.004 | -0.089 | -0.048 | -0.002 | -0.051 | -0.011 | 0.014 | -0.032 | 0.013 | 0.03 | -0.024 |
| WIPI2 (UniProt Q9Y4P8) | -0.006 | -0.042 | -0.009 | 0.064 | -0.037 | -0.003 | 0.035 | -0.054 | -0.047 | 0.021 | 0.047 | 0.019 | 0.026 | 0.018 | 0.022 | 0.042 | -0.018 | 0.006 | -0.013 | -0.003 |
| ZDHHC18 (UniProt Q9NUE0) | 0.265 | -0.057 | -0.371 | -0.052 | -0.135 | 0.004 | 0.038 | -0.022 | 0.075 | 0.13 | -0.103 | 0.057 | 0.093 | -0.017 | -0.137 | 0.019 | 0.209 | -0.022 | 0.073 | -0.01 |
| VPS39 (UniProt Q96JC1) | 0.015 | -0.022 | -0.005 | -0.003 | -0.002 | 0.015 | -0.007 | -0.034 | 0.031 | 0.019 | 0 | 0.021 | -0.012 | -0.056 | -0.004 | 0.014 | 0 | 0.016 | -0.014 | -0.005 |
| VANGL1 (UniProt Q8TAA9) | 0 | -0.043 | -0.088 | 0.022 | -0.149 | -0.377 | -0.01 | -0.072 | 0.004 | 0.182 | 0.08 | -0.041 | -0.317 (active) | 0.183 | 0.037 | 0.007 | -0.109 | -0.062 | -0.066 | 0.007 |
| UPF3B (UniProt Q9BZI7) | -0.026 | -0.109 | 0.042 | 0.02 | -0.005 | 0.017 | -0.014 | -0.018 | -0.008 | 0.008 | -0.011 | 0.024 | 0.007 | -0.006 | -0.021 | 0.018 | -0.04 | 0.008 | -0.001 | -0.003 |
